Only some compounds are listed: those with a hit (about 4.2% of all), similar ones and a draw of the others.
TCR act: T cell receptor activation; primary human leukocytes, anti-CD3, IL-2 HTRF, 48 h; Potency, µM (doses to about 9.22 µM), usual class: activators; 330,000 tested, under 10 active; AID 504894
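HTRF read-out of IL-2 secretion: europium cryptate donor excited at 320nm, d2 acceptor emission at 665nm. Cells were primary human leukocytes incubated 48 hr with compounds and a-CD3 beads, supplying TCR signal only.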
ClpP mod: qHTS Assay for Activators of ClpP | ATP-dependent Clp protease proteolytic subunit (Bacillus subtilis (strain 168)), P80244 | purified B. subtilis ClpP, FRET peptide cleavage, 20 min | Potency, µM (titrated, usually from 57.5 µM) | actives 1.9% (n = 340,000) | AID 651965, 2013; active = well fitted falling curve with a large enough effect; inconclusive = small, poorly fitted or top-dose-only effect; inactive = no such curve, though single readings can be large or run the other way; also: the source files actives as falling curves though it sought activators and does not explain the sign; nearly all actives have a fitted effect of over 65% in size
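Purified B. subtilis ClpP, 10 microg/mL final in Tris/HCl pH8 with KCl, BSA, glycerol and Tween-20, cleaved an Abz/nitrotyrosine-quenched decapeptide. Fluorescence (ex 320, em 430) was read at 0 and 20 min at room temperature. Delta was normalized to 5.8 microM ADEP and DMSO/no-enzyme controls.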
Sfp inh: blocks B. subtilis Sfp PPTase activity; Biochemical Sfp PPTase activity, qHTS; Potency, µM, hits mostly inhibitors; AID 1490; actives 3.5% (n = 310,000);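 also: the enzyme is Sfp with the accession as filed and its product quenches rhodamine fluorescence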
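Fluorescence-quenching assay with 15 nM Sfp, 5 uM rhodamine-CoA and 12.5 uM BHQ-2-labelled ybbR peptide in pH 7.6 Hepes/MgCl2 buffer. Enzyme was pre-incubated with compound for 15 min at room temperature. Rate was taken from the 30-min fluorescence change (525/598 nm).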
uPA generation: blocks generation of uPA at the cell surface; cell surface uPA generation assay, qHTS; actives 0.31% (n = 330,000); Potency, µM (series often up to 38.3 µM), actives largely listed as inhibitors; active = well fitted inhibition curve with a large enough effect; inconclusive = small, poorly fitted or top-dose-only effect; inactive = no such curve, though single readings can be large or run the other way; tested in mouse RAW 264.7 cells; also: nearly all actives have a fitted effect of over 55% in size
Each line names hits and unclear results; the compound was inactive in the other large screens. Unless noted, calls follow the shape of the dose curve; as a rule, active = well fitted curve in the direction sought with a large enough effect; inconclusive = small, poorly fitted or top-dose-only effect, or another doubt; inactive = no such curve, though single readings can be large; an effect the other way counts as inactive or inconclusive.

COC(=O)[C@@]1(Cc2ccc(OC)cc2)[C@H]2c3cc(C(=O)N(C)C)n(Cc4cc(F)c(F)c(F)c4)c3C[C@H]2CN1C(=O)c1ccccc1	none (no result: TCR act, ClpP mod, uPA generation)
Cc1nc2ccc(S(=O)(=O)N(C)CC(=O)Nc3ccc(Br)c(C)c3)cc2s1	none (no result: TCR act, Sfp inh, uPA generation)
O=C(O)c1ccc(NS(=O)(=O)c2ccc3c(c2)C2C=CCC2C(c2ccccc2F)N3)cc1 (stereo not given)	Sfp inh 10µM (no result: ClpP mod)
O=C(NCc1ccccc1)c1ccc2nccnc2c1	none
Cc1cccc2cc(C(c3nnnn3Cc3ccccc3)N3CCN(C)CC3)c(=O)[nH]c12 (stereo not given)	ClpP mod inconclusive (no result: uPA generation)
COc1ccc2c(Sc3ccc(Cl)cc3)c(C(=O)N3CCCCC3)[nH]c2c1	none (no result: TCR act, Sfp inh, uPA generation)
COC(=O)C1=CN(C(C)C)C=C(C(=O)OC)C1c1cccc(OC)c1	none
O=C(O)CCCC/C=C(\c1ccccc1)c1cccnc1	none (no result: TCR act, ClpP mod, uPA generation)
Cc1ccc2[nH]c3c(N4CCN(Cc5ccccc5)CC4)ncnc3c2c1	ClpP mod inconclusive
CCCNCCC(c1ccco1)c1ccccc1OC (stereo not given)	none
Cc1c(C(=O)OC(C)C(C)C[N+](C)(C)C)oc2ccccc12 (stereo not given)	ClpP mod 28.2µM
Cc1cc2cc(CCNC(=O)CC(C)C)c(=O)[nH]c2cc1C	none (no result: TCR act, ClpP mod, uPA generation)
CC(=O)c1cc(CN2CCC(N3CCC(C(=O)N4CCCC4)CC3)CC2)cs1	Sfp inh 22µM (no result: ClpP mod)
NS(=O)(=O)c1cccc(NC(=O)COC(=O)CCSc2ccccc2)c1	ClpP mod 15.8µM
O=C(/C=C/c1ccco1)NC(=S)Nc1cccc([N+](=O)[O-])c1	Sfp inh 32µM
CCOc1ccccc1-n1nnnc1SCC(=O)NC(=O)Cc1ccccc1	ClpP mod 25µM (no result: Sfp inh)
CC(C)(C)c1cc[n+](/C(C(=S)NC2CC2)=C(/[O-])c2ccc(Cl)s2)cc1	Sfp inh 56µM
COc1ccc(N/N=C/c2c(C(=O)O)ccc3ccccc23)cc1	uPA generation 10µM
Cc1cc(C)cc(OC(C)c2ccnc3nc(/N=C/N(C)C)nn23)c1 (stereo not given)	ClpP mod 28µM (no result: TCR act, uPA generation)
COc1ccc(N2CC(NC(=O)c3ccc(Br)o3)CC2=O)cc1 (stereo not given)	none (no result: TCR act, Sfp inh, uPA generation)
Cc1nc(C/C(=N\Nc2ccccc2)c2ccc(O)cc2O)cs1	Sfp inh 18µM, uPA generation inconclusive
COc1ccc(OC)c(NC(=O)c2ccc(CN(c3cc(Cl)ccc3C)S(=O)(=O)c3ccccc3)cc2)c1	Sfp inh 79µM
OC1CCN(c2cc(-c3ccccc3)nc3cc(-c4ccc(F)cc4)nn23)CC1	Sfp inh inconclusive (no result: ClpP mod)
COc1ccc(OC)c(-n2c(CNC3CCN(Cc4ccccc4)CC3)nc3ccccc3c2=O)c1	none (no result: TCR act, uPA generation)
Cc1c(Cc2ccccc2)sc(NC(=O)c2ccco2)c1C(N)=O	ClpP mod inconclusive
O=C(Nc1cccc(F)c1)c1ccc(-c2ccccc2)s1	none (no result: TCR act, Sfp inh, uPA generation)
CCCOC(=O)c1ccc(NC(=O)c2ccccc2[N+](=O)[O-])cc1	none
CC(C)(C)C1CCc2c(sc(NC(=O)Cn3nnc(-c4ccccc4F)n3)c2C#N)C1 (stereo not given)	none (no result: TCR act, Sfp inh, uPA generation)
NC(=O)c1ccc(-c2ccc(Br)cc2)o1	ClpP mod 28.2µM (no result: TCR act)
COc1ccc(Cn2c3nc4ccccc4nc3c3c(=O)n(Cc4ccco4)cnc32)cc1	Sfp inh 4.5µM (no result: TCR act, ClpP mod, uPA generation)
COc1ccc(N/C=C2\CCOC2=O)cc1	none (no result: uPA generation)
O=C(OCc1ccc(F)cc1)c1ccc2c(c1)-c1ccccc1C2=O	none
CCN1/C(=C/c2ccc3cc(C)ccc3[n+]2CC)Sc2cc(C)c(C)cc21	Sfp inh 25µM (no result: ClpP mod)
COC(=O)[C@@]1(Cc2ccccc2)[C@@H]2C(=CC(=O)[C@H]2CC(=O)C(=O)N(C)C)CN1C(=O)c1ccccc1	uPA generation 2.8µM
CC(C)(C)c1ccc(OCCOCCn2c(-c3ccc(Cl)cc3)nc3ccccc3c2=O)cc1	none (no result: TCR act, Sfp inh, uPA generation)
O=C(Cc1cc(=O)[nH][nH]1)N/N=C/c1c(Cl)cccc1Cl	Sfp inh 50.1µM
CCOC(=O)c1ccc(NC(=O)CCc2c(C)nc3cc(-c4ccc(OC)cc4OC)nn3c2C)cc1	none (no result: TCR act, Sfp inh, uPA generation)
CCN1CCN(c2cc(-c3ccccc3)nc3cc(-c4cccc(F)c4)nn23)CC1	ClpP mod 25µM
Cc1c(N=C/C=C2\N(C)c3ccccc3C2(C)C)c(=O)n(-c2ccccc2)n1C	none
Cc1ccc(NC(=O)N2CC=C(c3c[nH]c4ccccc34)CC2)cc1Cl	none (no result: TCR act, Sfp inh, uPA generation)
N#Cc1nc(-c2ccco2)oc1N1CCN(C(c2ccccc2)c2ccccc2)CC1	ClpP mod 6.3µM
CCOc1ccc(-c2cc(NC(=O)Nc3ccccc3C(F)(F)F)c(C(=O)OC)s2)cc1	none (no result: TCR act, Sfp inh, uPA generation)
Cc1cc(C)c2c(C)c(C(=O)NCc3ccncc3)oc2c1	ClpP mod inconclusive
Cc1c([N+](=O)[O-])cnc(Sc2ccccc2)c1[N+](=O)[O-]	uPA generation 8.9µM (no result: Sfp inh)
Nc1nc(-c2ccc(-n3nncc3-c3ccco3)cc2)cs1	none
CNC(=O)C1CCC(Cn2c(=O)c3sccc3n(CC(=O)N3CCCC(C)C3)c2=O)CC1 (stereo not given)	none (no result: TCR act, Sfp inh, uPA generation)
CC(C)c1nc(SCC(=O)c2ccc(F)cc2)c2ccccc2n1	Sfp inh 31.6µM
COc1cc(CNCc2ccccc2)cc(Cl)c1OC	none
O=C1c2cccnc2C(Nc2ccc(Br)cc2Br)N1Cc1cccs1 (stereo not given)	none (no result: TCR act, ClpP mod, uPA generation)
CNc1ccnc(-c2ccccc2C)n1	none (no result: TCR act, ClpP mod, uPA generation)
Cc1cccc(Oc2ncnc3oc(-c4ccccc4)cc23)c1C	ClpP mod 28µM
O=C(CNCC1CCCO1)Nc1ccc(N2CCCCCC2)cc1 (stereo not given)	Sfp inh 56µM (no result: TCR act)
O=C(c1ccc2c3n(nc2c1)-c1ccccc1CO3)N1CCOCC1	uPA generation 7.1µM
COc1cc(OC)c2c(OC)cccc2n1	ClpP mod 18µM
CC[n+]1c(/C=C2\Sc3ccccc3N2C)ccc2cccc(C)c21	Sfp inh inconclusive (no result: uPA generation)
COc1ccc(-n2c(CN3CCC(C)CC3)nc3ccc([N+](=O)[O-])cc3c2=O)c(OC)c1	Sfp inh 25µM
CCCc1ccc(C2=Nn3c(nnc3C(C)C)SC2)cc1	Sfp inh 22.4µM (no result: ClpP mod)
CCOc1ccc(-c2nc(C#N)c(N3CCN(C)CC3)o2)cc1	ClpP mod inconclusive
CCOc1ccc(C2C(C(=O)Nc3ccc(OC)cc3)=C(C)Nc3nc(SCc4ccc(Cl)cc4)nn32)cc1 (stereo not given)	none (no result: TCR act, Sfp inh, uPA generation)
CSc1nc(=NC(C)=O)ss1	Sfp inh 4.47µM
COc1cccc(-c2nc(SCC(=O)NCC3CCCO3)c(-c3ccc(Cl)cc3)[nH]2)c1 (stereo not given)	ClpP mod 25.1µM (no result: TCR act, Sfp inh, uPA generation)
NC(=S)NNc1cccc2cccnc12	Sfp inh 3.2µM
NC(=O)c1c(N)sc2c1CCCC2	Sfp inh 25.1µM
O=C(COC(=O)c1ccccc1NCCO)NCCc1ccccc1	ClpP mod 14.1µM (no result: Sfp inh)
O=C(Nc1ccc(N2CCCC2)cc1)C(Cl)c1ccccc1 (stereo not given)	Sfp inh 45µM

High-throughput results (PubChem BioAssay)
